# Reference: PubChem BioAssay (NCI)
# This is part of a sample that, as a whole, favours compounds with a hit. Of some 83,000 tested, about 20% had one in any assay.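 For each line, cells grew in 96-well plates with the test compound present at a single concentration for 48 hours.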 The source made the active and inactive calls. How the source made its calls: active means growth percent below 10; inactive means the rest.
# Tested on: SK-OV-3 ovarian
# Assay: NCI-60 one-dose screen, 48 h (100 = growth as untreated, 0 = no growth, -100 = all killed)
# Details: 10 µM unless noted
row,Compound,growth
1,Clc1ccc(-c2nnc(-c3ccco3)o2)cc1,102% (inactive)
2,CC1(C)N=C(N)N=C(N)N1c1ccc(Cl)c(Cl)c1,39.5% (inactive)
3,O=C1CSC(c2ccc(O)cc2)N1c1nnc(Cn2cnnc2)o1 (stereo not drawn),112% (inactive)
4,Nc1ccc2c(S(=O)(=O)O)ccc(S(=O)(=O)O)c2c1,95.6% (inactive)
5,NC(N)=N/N=C/c1ccc(Br)cc1,-19.4% (active)
6,N#Cc1c(N)nc2c(nnn2-c2cccc(Br)c2)c1N,101% (inactive)
7,C=C(C=O)C1CCC2(C(=O)O)CCC3(C)C(CCC4C5(C)CCC(O)C(C)(C)C5CCC43C)C12 (stereo not drawn),51% (inactive)
8,O=C1Nc2ccccc2SC1c1ccccc1Cl (stereo not drawn),114% (inactive)
9,CCOC(=O)c1sc2ccc(NCc3nc[nH]c3C)cc2c1NC(=O)c1cc(OC)c(OC)c(OC)c1,98.1% (inactive)
10,COc1cc(/C=C/C(=O)c2cccc(-n3cc(-c4ccc(Cl)cc4)[nH]c3=O)c2)cc(OC)c1OC,84.8% (inactive)
11,CCCc1cc(=O)oc2c3c(c4c(c12)OC(C)(C)C=C4)O[C@@H](C)[C@H](C)C3=O,92.3% (inactive)
12,Cc1cc(Cc2cc(C)cc(C(C)(C)C)c2O)c(O)c(C(C)(C)C)c1,51.9% (inactive)
13,CN(C)c1ccc2cc(-c3ccccc3F)c(N)nc2c1,28.9% (inactive)
14,CCN(CC)CCCNC(=O)c1ccc(N)cc1O,105% (inactive)
15,Cc1cn(C2CCCCC2)c(=O)[nH]c1=O,112% (inactive)
16,Cc1c2c(cn1Cc1ccccc1)CCc1cn(C)nc1-2,108% (inactive)
17,COc1cc(C(=O)/C=C/c2c(C(F)(F)F)nc3ccccn23)cc(OC)c1OC,-1.92% (active)
18,CCCCOC(=O)c1ccc(NC(=O)C(C)N2CCOCC2)cc1 (stereo not drawn),109% (inactive)
19,Cc1c2c(cn1Cc1ccccc1)CCc1cn[nH]c1-2,114% (inactive)
20,COc1ccc(-c2cn(-c3cccc(C(=O)/C=C/c4cc(OC)c(OC)c(OC)c4)c3)c(=O)[nH]2)cc1,31.6% (inactive)

row,Compound,growth
1,CSc1ccc(Cl)c(C(=O)Nc2sccc2C(N)=O)c1,115% (inactive)
2,CC(=O)Nc1cccc(C2=CC(c3ccc(C)cc3)n3ncnc3N2)c1 (stereo not drawn),133% (inactive)
3,O=C(O)CC1Sc2ccccc2NC1=O (stereo not drawn),106% (inactive)
4,COc1ccc(-c2nc3ccccn3c2/C=C/C(=O)c2cc(OC)c(OC)c(OC)c2)cc1,62.8% (inactive)
5,Cc1cccc(-c2cc(O)c(C(=O)N3CCOCC3)s2)c1,41.7% (inactive)
6,CCC(=O)OC1=C(C)SC2=NC(c3ccc(Cl)c(Cl)c3)=CC(c3cc(OC)c(OC)c(OC)c3)N21 (stereo not drawn),105% (inactive)
7,COc1ccc(NC(=O)C(=O)c2c[nH]c3ccc(F)cc23)cc1,89.4% (inactive)
8,COc1ccc(/C(C)=C(\c2ccc(Cl)cc2)c2ccc(OCCN3CCCCCC3)cc2)cc1F,71.5% (inactive)
9,CC/C=C/[C@@H]1C=C[C@@H]2CCC[C@H]2[C@@H]1CC[C@H](O)[C@H](C)N,-15.9% (active)
10,O=C1CSC(c2ccccc2Cl)N1c1nnc(Cn2cnnc2)o1 (stereo not drawn),49% (inactive)
11,COc1ccc(-c2nc3ncccn3c2/C=C/C(=O)c2cc(OC)c(OC)c(OC)c2)cc1,-13.5% (active)
12,C=C(C=O)[C@@H]1CC=C(C=O)CC1,0.713% (active)
13,CC(c1ccc(-n2cccn2)cc1)c1cnc(N2CCc3ccc(C(N)=O)cc3C2)s1 (stereo not drawn),68.6% (inactive)
14,COc1cc(C(=O)/C=C/c2c(-c3ccc(F)cc3)nc3ncccn23)cc(OC)c1OC,63.9% (inactive)
15,CNC=O,105% (inactive)
16,CCOC(=O)c1c2c(c(C)n1C)-c1nn(Cc3ccc(OC)cc3)cc1CC2,109% (inactive)
17,Cc1ccccc1NC(=O)CN(C)C,101% (inactive)
18,COc1cc(/C=C/C(=O)c2cccc(-n3cc(-c4ccccc4)[nH]c3=O)c2)cc(OC)c1OC,4.74% (active)
19,O=C(CC1Sc2ccccc2NC1=O)NNc1ccc(F)cc1 (stereo not drawn),92.5% (inactive)

# Tested on: IGROV1 ovarian
# Assay: as above
# Details: 10 µM unless noted
row,Compound,growth
1,Clc1ccc(-c2nnc(-c3ccco3)o2)cc1,93.8% (inactive)
2,CC1(C)N=C(N)N=C(N)N1c1ccc(Cl)c(Cl)c1,41.2% (inactive)
3,O=C1CSC(c2ccc(O)cc2)N1c1nnc(Cn2cnnc2)o1 (stereo not drawn),104% (inactive)
4,Nc1ccc2c(S(=O)(=O)O)ccc(S(=O)(=O)O)c2c1,82.5% (inactive)
5,NC(N)=N/N=C/c1ccc(Br)cc1,19.3% (inactive)
6,N#Cc1c(N)nc2c(nnn2-c2cccc(Br)c2)c1N,93.5% (inactive)
7,C=C(C=O)C1CCC2(C(=O)O)CCC3(C)C(CCC4C5(C)CCC(O)C(C)(C)C5CCC43C)C12 (stereo not drawn),6.56% (active)
8,O=C1Nc2ccccc2SC1c1ccccc1Cl (stereo not drawn),101% (inactive)
9,CCOC(=O)c1sc2ccc(NCc3nc[nH]c3C)cc2c1NC(=O)c1cc(OC)c(OC)c(OC)c1,89.5% (inactive)
10,COc1cc(/C=C/C(=O)c2cccc(-n3cc(-c4ccc(Cl)cc4)[nH]c3=O)c2)cc(OC)c1OC,13.1% (inactive)
11,CCCc1cc(=O)oc2c3c(c4c(c12)OC(C)(C)C=C4)O[C@@H](C)[C@H](C)C3=O,74.8% (inactive)
12,Cc1cc(Cc2cc(C)cc(C(C)(C)C)c2O)c(O)c(C(C)(C)C)c1,47.5% (inactive)
13,CN(C)c1ccc2cc(-c3ccccc3F)c(N)nc2c1,40.9% (inactive)
14,CCN(CC)CCCNC(=O)c1ccc(N)cc1O,91.8% (inactive)
15,Cc1cn(C2CCCCC2)c(=O)[nH]c1=O,126% (inactive)
16,Cc1c2c(cn1Cc1ccccc1)CCc1cn(C)nc1-2,102% (inactive)
17,COc1cc(C(=O)/C=C/c2c(C(F)(F)F)nc3ccccn23)cc(OC)c1OC,9.02% (active)
18,CCCCOC(=O)c1ccc(NC(=O)C(C)N2CCOCC2)cc1 (stereo not drawn),103% (inactive)
19,Cc1c2c(cn1Cc1ccccc1)CCc1cn[nH]c1-2,84.5% (inactive)
20,COc1ccc(-c2cn(-c3cccc(C(=O)/C=C/c4cc(OC)c(OC)c(OC)c4)c3)c(=O)[nH]2)cc1,8.71% (active)

row,Compound,growth
1,CSc1ccc(Cl)c(C(=O)Nc2sccc2C(N)=O)c1,105% (inactive)
2,CC(=O)Nc1cccc(C2=CC(c3ccc(C)cc3)n3ncnc3N2)c1 (stereo not drawn),114% (inactive)
3,O=C(O)CC1Sc2ccccc2NC1=O (stereo not drawn),93.6% (inactive)
4,COc1ccc(-c2nc3ccccn3c2/C=C/C(=O)c2cc(OC)c(OC)c(OC)c2)cc1,61.6% (inactive)
5,Cc1cccc(-c2cc(O)c(C(=O)N3CCOCC3)s2)c1,50% (inactive)
6,CCC(=O)OC1=C(C)SC2=NC(c3ccc(Cl)c(Cl)c3)=CC(c3cc(OC)c(OC)c(OC)c3)N21 (stereo not drawn),106% (inactive)
7,COc1ccc(NC(=O)C(=O)c2c[nH]c3ccc(F)cc23)cc1,118% (inactive)
8,COc1ccc(/C(C)=C(\c2ccc(Cl)cc2)c2ccc(OCCN3CCCCCC3)cc2)cc1F,56.8% (inactive)
9,CC/C=C/[C@@H]1C=C[C@@H]2CCC[C@H]2[C@@H]1CC[C@H](O)[C@H](C)N,1.42% (active)
10,O=C1CSC(c2ccccc2Cl)N1c1nnc(Cn2cnnc2)o1 (stereo not drawn),74.7% (inactive)
11,COc1ccc(-c2nc3ncccn3c2/C=C/C(=O)c2cc(OC)c(OC)c(OC)c2)cc1,17.2% (inactive)
12,C=C(C=O)[C@@H]1CC=C(C=O)CC1,-24.5% (active)
13,CC(c1ccc(-n2cccn2)cc1)c1cnc(N2CCc3ccc(C(N)=O)cc3C2)s1 (stereo not drawn),79.8% (inactive)
14,COc1cc(C(=O)/C=C/c2c(-c3ccc(F)cc3)nc3ncccn23)cc(OC)c1OC,47.8% (inactive)
15,CNC=O,95% (inactive)
16,CCOC(=O)c1c2c(c(C)n1C)-c1nn(Cc3ccc(OC)cc3)cc1CC2,111% (inactive)
17,Cc1ccccc1NC(=O)CN(C)C,96% (inactive)
18,COc1cc(/C=C/C(=O)c2cccc(-n3cc(-c4ccccc4)[nH]c3=O)c2)cc(OC)c1OC,-23.8% (active)
19,O=C(CC1Sc2ccccc2NC1=O)NNc1ccc(F)cc1 (stereo not drawn),70.3% (inactive)
